Assay outcomes as filed in PubChem.
A selection: hits, their analogues and other compounds. The true share with any hit is near 6.2%.
ATXN viability: Viability Counterscreen for Primary qHTS for Inhibitors of ATXN expression. S2 cells (HEK-293 line with an ATXN2-luciferase reporter) viability, CellTiter-Fluor protease fluorescence, 24 h. Potency, µM (series often up to 56.7 µM), usual class: cytotoxic. actives 0.49% (n = 400,000). AID 651635, 2014; also: nearly all actives have a fitted effect of over 40% in size
HT1080NT lethal: qHTS for induction of synthetic lethality in tumor cells producing 2HG: qHTS for the HT-1080-NT fibrosarcoma cell line. HT-1080-NT fibrosarcoma viability, CellTiter-Glo ATP luminescence, 48 h. Potency, µM (series often up to 46.1 µM), for the others: top-dose activity, negative = less viability, most hits filed as cytotoxic. actives 1.6% (n = 360,000);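 also: NT is the 2HG producing partner of a matched IDH1 knockdown line; 0% = DMSO-treated cells and -100% = media-only wells without cells; nearly all actives have a fitted effect of over 55% in size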
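Compounds were tested in concentration-response format on HT-1080-NT cells for 48 hours at 37 degrees C. Cell viability came from CellTiter-Glo luminescence; curves were classified by r2, response magnitude and activity.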
KB-3-1 tox: qHTS assay for MDR1-selective chemotherapeutics: Primary screen using the parental adenocarcinoma cell KB-3-1 | KB-3-1 viability, CellTiter-Glo ATP luminescence, 72 h | Potency, µM (series often up to 46.1 µM), usual class: cytotoxic | AID 1347075, 2019 | actives 1.4% (n = 400,000); also: % is scaled to controls: 0 for no effect and ±100 for the full control effect; nearly all actives have a fitted effect of over 60% in size
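Cytotoxicity measured as CellTiter-Glo luminescence after 72 h at 37 C. Compound titrations were pinned onto drug-naive KB-3-1 parental adenocarcinoma cells grown in DMEM with 10% FBS, and normalized data fitted to concentration-response curves.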
ATXN2 expr inh: Primary qHTS for Inhibitors of ATXN expression | Potency, µM (titrated, usually from 57 µM), for inactives: at the top dose activity change, negative = inhibition, actives largely listed as inhibitors | HEK-293 ATXN2-luciferase reporter, luminescence, 24 h | actives 0.72% (n = 360,000); also: % is scaled to controls: 0 for no effect and ±100 for the full control effect; nearly all actives have a fitted effect of over 55% in size
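qHTS (up to 57 uM final) was run with 24 h compound exposure of reporter cells at 37 °C. Each well was multiplexed: SteadyGlo luminescence measured ATXN2-luciferase expression after a fluorogenic Gly-Phe-AFC viability readout (25 uM final).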
KB-V1 cytotox: qHTS assay for MDR1-selective chemotherapeutics: Primary screen using the drug-selected MDR subline cells KB-V1; Potency, µM (series often up to 46.1 µM), actives largely listed as cytotoxic; KB-V1 MDR cells viability, CellTiter-Glo, 72 h; actives 3.4% (n = 400,000); also: % is scaled to controls: 0 for no effect and ±100 for the full control effect; nearly all actives have a fitted effect of over 60% in size
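Cytotoxicity toward P-gp-expressing KB-V1 cells was determined as loss of CellTiter-Glo luminescence after 72 h at 37 degrees C. Compounds were tested in quantitative HTS format across a concentration range, with curves fitted to normalized data.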
HT1080 IDH1KD tx: qHTS for induction of synthetic lethality in tumor cells producing 2HG: qHTS for the HT-1080-IDH1KD cell line. HT-1080 IDH1 knockdown viability, ATP luminescence, 48 h. Potency, µM (series often up to 46.1 µM), for inactives: at the highest dose activity, negative = toxicity, hits mostly cytotoxic. actives 2% (n = 360,000);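 also: 0% = DMSO wells and -100% = cell-free medium wells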
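Viability of IDH1-knockdown HT-1080 fibrosarcoma cells was assessed by CellTiter-Glo after 48 h at 37 °C with titrated compound; concentration-effect curves were classified by fit quality and response size.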
* = called active by the depositor; i = inactive; ? = inconclusive; · = not tested or not shown; [ ] = dose if it differs, or a comment. Calls follow the shape of the dose curve; as a rule, active = well fitted curve in the direction sought with a large enough effect; inconclusive = small, poorly fitted or top-dose-only effect, or another doubt; inactive = no such curve, though single readings can be large; an effect the other way counts as inactive or inconclusive. Potency is read from the fitted curve at half-maximal effect.

SMILES	ATXN viability	HT1080NT lethal	KB-3-1 tox	ATXN2 expr inh	KB-V1 cytotox	HT1080 IDH1KD tx
CCOc1ccc(NC(=O)C(C)n2c(=O)cc(-c3ccccc3)c3c(C)nn(C)c32)cc1 (stereo not drawn)	i	·	i	-3%	i	·
CCc1cc2ccc(C)cc2nc1SCC(=O)N1CCN(C(=O)c2ccco2)CC1	i	-2%	i	-10%	5.2µM*	-2%
Cc1nn(Cc2ccccc2)c(C)c1NC(=O)CCCn1nc(C)c([N+](=O)[O-])c1C	i	-2%	i	5%	23µM*	1%
CN(C)c1ccc(/C=C2\NC(=O)NC2=O)cc1	·	·	i	·	?	·
O=C(NC(NC(=S)Nc1ccccc1Cl)C(Cl)(Cl)Cl)c1cccc(Cl)c1 (stereo not drawn)	?	?	?	?	21µM*	?
CS(=O)(=O)N(CC(=O)N1CCN(c2ccccc2F)CC1)C1CCCCC1	i	-1%	i	-3%	?	-1%
CCn1c2c(c(=O)n3ncc(C(=O)N4CCN(c5ccc(C(C)=O)cc5)CC4)c13)CN(Cc1ccc(OC)cc1)CC2	i	·	21µM*	?	i	·
COc1ccc(-c2nnc(SCC(=O)N3CCC(Cc4ccccc4)CC3)o2)cc1OC	i	5%	i	-13%	5.2µM*	13%
Cc1ccccc1S(=O)(=O)Nc1nc2ccccc2nc1Cl	i	-16%	i	5%	i	-13%
COCC1CCN(C(=O)c2cc(COc3ccc4ncccc4c3)on2)CC1	i	-2%	?	-29%	7.3µM*	-15%
Cc1cccc(/C=N/NC(=O)c2ccccc2OCc2cccc(Br)c2)n1	?	-10%	i	?	i	?
NC(=O)c1cccc(-c2ccnc3c2CC(C(=O)Nc2cccc(C(F)(F)F)c2)O3)c1 (stereo not drawn)	i	?	?	?	23µM*	?
CN(C)CCCN(C(=O)c1ccc2c(c1)CCCC2)c1nc2ccc(Cl)cc2s1	·	?	?	?	10µM*	?
O=C(CN1CCCC1c1cccs1)Nc1cccc(S(=O)(=O)N2CCCC2)c1 (stereo not drawn)	i	-3%[9.24 µM]	?	-23%	i	-4%
CC(C)Cc1nc2oc3c(=O)[nH]cnc3c2c2c1CCC2	i	-4%	i	-6%	i	-4%
CN(C)c1ccc(/C=C/c2cc(/C=C/c3ccc(N(C)C)cc3)c3ccccc3n2)cc1	·	·	i	·	i	·
CCCOc1ccccc1C1NC(=O)NC(C)=C1C(=O)OCc1ccccc1 (stereo not drawn)	i	?	i	?	21µM*	?
Cc1c(C(=O)NC(C)(C)C)sc2ncnc(NCCN(C)C)c12	i	·	·	·	·	·
COc1ccc(-n2c(=O)c3ccc(C(=O)NCc4ccc(C)cc4)cc3n(CC(=O)Nc3ccc(F)cc3)c2=O)cc1	i	·	i	7%	i	·
Cn1c(SCC(=O)N2c3ccccc3Sc3ccc(Cl)cc32)nnc1-c1ccco1	i	0%	i	-5%	23µM*	7%
COc1ccc2c(c1)Sc1ccccc1N2CCN(C)C	i	-28%	?	-3%	i	-30%
COc1ccc(-n2ncc3c(NC4CCCC4)ncnc32)cc1	i	·	i	-10%	i	·
